Compound activity as filed in PubChem.
F508del corr – CFTR F508del correction in bronchial cells; CFBE cells, YFP halide quenching; stimulated with forskolin plus potentiator P3; % fluorescence drop versus neutral controls; activity (quench increase), % at 7.58 µM; hit rate 0.36% among 350,000;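 active = mean added fluorescence quench of at least 8% versus neutral control, with both replicates also reaching 8%; inconclusive = only one of the mean or replicate conditions met; inactive = mean below 8% and not both replicates reaching 8%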;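 also: cells transiently co-express mutant CFTR-F508del with the halide-sensitive YFP; corrector assay measuring rescue of mutant channel to the surface after 24 h compound exposure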
HIV Env fusion – HIV envelope-mediated fusion inhibition. HeLa-JRFL Env/CEM21 cell fusion, luciferase. inhibition, % at 12.3 µM. hit rate 1.1% among 360,000. AID 651610;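 active = mean replicate inhibition score of at least 50 and every replicate individually at or above 50; inconclusive = only one of the two criteria met; inactive = mean below 50 and not all replicates reaching 50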;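 also: 0% = plate neutral controls and 100% = maraviroc near 300 nM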
PAX8 inh HTS – PAX8 transcriptional activity inhibition; RMG-I TPO-luciferase reporter, SteadyGlo, 24 h; inhibition, % at 12.6 µM; hit rate 1.2% among 360,000; AID 652154;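 active = mean replicate inhibition at least 60% with every replicate also reaching 60%; inconclusive = only one of the two criteria is met; inactive = mean below 60% and not all replicates reaching 60%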;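 also: luciferase light reporting Pax8 driven TPO promoter activity; plate controls were median of neutral control wells for no effect and mitoxantrone controls for full effect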
GAA850 FXN act – activators of GAA850 frataxin (FXN) promoter | HEK293 lucGAA850 FXN promoter luciferase reporter, 24 h; percent of 10 µM SAHA response | hit rate 0.56% among 360,000 | activation, % at 6 µM;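 active = activation above the average of all compounds screened plus 3 SD, cutoff fixed separately per campaign, cut at about 7.5% in these data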;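 also: 0% = DMSO wells and 100% = 10 µM SAHA wells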
EWS-Fli block – blocks EWS/Fli oncoprotein-driven transcription; A673 NR0B1-luciferase reporter, viability-normalised; inhibition, % at 12.6 µM; hit rate 0.67% among 350,000;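 active = mean inhibition of at least 50% after viability correction, with every replicate also passing that limit; inconclusive = mean reaches 50% but only one of two replicates passes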;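 also: firefly luciferase signal divided by Alamar Blue viability fluorescence both relative to DMSO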
The depositor's hits bear a star; ? = inconclusive; nt = not tested or not shown; [ ] = dose if it differs, or a comment. A selection: hits, their analogues and other compounds. The true share with any hit is near 2.5%.

SMILES	F508del corr	HIV Env fusion	PAX8 inh HTS	GAA850 FXN act	EWS-Fli block
COc1c(F)c(F)c(C(=O)Nc2ccc(N3CCN(Cc4ccccc4)CC3)cc2)c(F)c1F	nt	65*	nt	-3	nt
O=C(N/N=C/c1cc2c3c(c1O)CCCN3CCC2)c1ccccc1O	8.3*	-16	62*	-8	11
O=C1NC[C@H](c2ccccc2)OC(=O)[C@@H](Cc2ccc(F)cc2)C/C=C\C[C@H]1CC(=O)N(CCO)Cc1ccccc1	4	-36	86*	-10	19
Cc1ccc(C#CC[N+]2(CC#Cc3ccc(C)cc3)CCCCC2)cc1	4	30	69*	-2	33
C[C@@H]1CN([C@H](C)CO)C(=O)Cc2cc(NC(=O)Nc3ccc4c(c3)OCO4)ccc2O[C@H]1CN(C)C(=O)Nc1cccc2ccccc12	-1	22[16.7 µM]	-10	nt	-33
COc1ccc([Si](C)(C)[C@H]2[C@H](CCO)O[C@@]3(C(=O)N4c5c(cc(OC)cc53)C(C)=CC4(C)C)[C@@H]2C)cc1	6	34[16.7 µM]	102*	nt	12
CCCCn1cnc2c(SCc3ccccc3)nc(N)nc21	-1	-14	nt	7	-25
COc1cccc(NC(=O)CN(c2ccccc2OC)S(=O)(=O)c2cccs2)c1	2	64*	-4	2	3
COc1cccc2c1C(CCCC(=O)O)CCC2 (stereo not drawn)	-1	-6	-13	-2	2
CCOC(=O)C1=C(C)Nc2ccccc2N=C1NC(=O)c1oc2ccccc2c1COC	-3	nt	65*	-6	-8
CCOc1ccc(NC(=O)c2ccc(CN3CCc4ccccc4C3)cc2)cc1	0	31	11	-1	-2
O=C(C[C@H]1CC[C@H](NC(=O)Nc2cc(F)ccc2F)[C@H](CO)O1)NCCCN1CCOCC1	2	2[16.7 µM]	1	nt	-3
CC(=O)c1ccc(S(=O)(=O)Nc2cccc(-c3ccc4nncn4n3)c2)cc1	nt	11	9	2	nt
C[C@H](CO)N1C[C@H](C)[C@H](CN(C)Cc2ccc(C(F)(F)F)cc2)OCCCC[C@H](C)Oc2ccc(NC(=O)Nc3ccc4c(c3)OCO4)cc2C1=O	3	69*[16.7 µM]	96*	nt	13
CCCNC(=O)N1CCC2(CC1)CN(C(=O)CC)[C@H](CO)c1[nH]c3cc(OC)ccc3c12	-1	-30[16.7 µM]	nt	nt	3
C[C@@H]1CN([C@H](C)CO)C(=O)c2cccc(NC(=O)Nc3ccc(C(F)(F)F)cc3)c2O[C@H]1CN(C)CC1CC1	0	-2[16.7 µM]	78*	nt	3
O=C1C=C(NCCc2cc(Br)c(O)c(Br)c2)C(=O)c2ncccc21	16*	-2	101*	-14	19
Cc1cc([N+](=O)[O-])ccc1NC(=O)/C=C/c1cccs1	nt	-470	-159	2	nt
C[C@H](CO)N1C[C@H](C)[C@H](CN(C)Cc2ccc(-c3ccccc3)cc2)Oc2c(NC(=O)Nc3ccc(C(F)(F)F)cc3)cccc2C1=O	0	nt	nt	nt	9
Cc1cc(C2=NNC(=NC3CC3)SC2)c(C)n1Cc1ccco1	nt	13	6	-15	72*
CNc1ccc(Br)cc(C(=O)/C=C/c2ccc(Cl)cc2Cl)c1=O	-3	-199	66*	2	25
CCOc1ccccc1C1C2=C(COC2=O)Nc2cc3c(cc21)OCO3 (stereo not drawn)	5	-129	88*	-2	47
O=P(OC1CCCCC1)(OC1CCCCC1)C(O)c1c(Cl)cccc1Cl (stereo not drawn)	nt	59*	nt	4	nt
C[C@@H]1CN([C@@H](C)CO)C(=O)c2cc(NC(=O)c3ccncc3)ccc2O[C@@H](C)CCCCO[C@H]1CN(C)C(=O)c1ccccc1	1	4[16.7 µM]	6	nt	0
CC(C)(C)OC(=O)NCCCCCNC(=O)c1ncn(Cc2ccccc2)c1C(=O)NCCCCCNC(=O)OC(C)(C)C	0	-36	75*	0	31
SMILES	F508del corr	HIV Env fusion	PAX8 inh HTS	GAA850 FXN act	EWS-Fli block
NC(=S)N/N=C/c1cccc(O)c1O	-3	-56	23	7	30
Cc1cc2ncn(S(=O)(=O)N3CCCCC3)c2cc1C	nt	83*	nt	1	nt
NC(=O)[C@H]1[C@@H]2C(=O)O[C@@H](c3ccccc3)[C@@H](c3ccccc3)N2[C@@H](c2ccccc2OCCO)[C@]12C(=O)Nc1ccc(C#CC3(O)CCCCCC3)cc12	1	-37[16.7 µM]	103*	nt	33
Cc1ccc(-c2csc3ncn(CC#N)c(=O)c23)cc1C	10*	-72	9	1	0
COCC(=O)Nc1ccc2c(c1)OC[C@@H](C)N(C(=O)COC)C[C@H](C)[C@H](OC)CN(C)C2=O	-4	nt	-2	nt	-5
O=C(C1CCCC1)N1CC2(C1)[C@H](c1ccccc1)[C@@H](CO)N2CC1CC1	0	nt	-10	nt	4
C[C@H](CO)N1C[C@H](C)[C@@H](CN(C)S(C)(=O)=O)OCCCC[C@H](C)Oc2ccc(NS(C)(=O)=O)cc2C1=O	-1	11[16.7 µM]	-19	nt	-14
CN1C(=O)c2cc(NC(=O)c3ccc(F)cc3)ccc2OC[C@H]2O[C@H](CC(=O)NCC3CC3)CC[C@@H]21	-1	2[16.7 µM]	11	nt	1
C[C@H](CO)N1C[C@H](C)[C@@H](CN(C)C(=O)Cc2ccccc2)OCCCC[C@H](C)Oc2ccc(NC(=O)Cc3ccccc3)cc2C1=O	0	-45[16.7 µM]	-23	nt	3
CN(CC(=O)NCCc1ccc(S(N)(=O)=O)cc1)CC(=O)Nc1ccc(Cl)c(C(F)(F)F)c1	13*	93*	23	3	8
CC(Sc1nc2ccccc2c(=O)n1C)C(=O)Nc1ccc2c(c1)OCCO2 (stereo not drawn)	25*	nt	12	2	12
C=CCn1c(COc2ccc(Cl)cc2)nnc1SCC(=O)Nc1ccc(S(N)(=O)=O)cc1	-1	nt	64*	-1	-7
COc1ccc(CCNC(C(=O)Nc2cc(C)cc(C)c2)c2ccccc2)cc1 (stereo not drawn)	2	24	44	3	9
Nc1cccc(C(=O)OCC(=O)Nc2cccc3c2C(=O)c2ccccc2C3=O)c1	nt	-108	-22	1	nt
CC1(C)CC(Nc2ccc(Nc3ccccc3)cc2)CC(C)(C)N1	-6	26	69*	2	5
COc1ccccc1S(=O)(=O)N(C)C[C@@H]1Oc2cc(C#CCC3CCCC3)ccc2S(=O)(=O)N([C@@H](C)CO)C[C@H]1C	4	15[16.7 µM]	73*	nt	-3
C[C@H]1CCCCO[C@H](CN(C)C(=O)Nc2ccc(C(F)(F)F)cc2)[C@@H](C)CN([C@@H](C)CO)C(=O)c2cc(NC(=O)CCC(F)(F)F)ccc2O1	1	47[16.7 µM]	87*	nt	-3
O=C(C[C@@H]1C[C@@H]2c3cc(NC(=O)C4CCOCC4)ccc3O[C@@H]2[C@@H](CO)O1)NCc1ccc2c(c1)OCO2	1	-24[16.7 µM]	12	nt	1
O=S(=O)(c1ccc2c(c1)OCCO2)N1CCC(c2nc3ccc(Cl)cc3[nH]2)CC1	nt	55*	nt	-1	nt
COC(=O)c1cnc(Oc2ccc(NC(=O)NC(=O)c3c(F)cccc3Cl)cc2)cc1C(F)(F)F	0	-62	31	-2	51*
